T1: I43F C2 integrase (Bacteriophage lambda, UniProt P03700 SEQ:1-356, I43F)
T1 sequence: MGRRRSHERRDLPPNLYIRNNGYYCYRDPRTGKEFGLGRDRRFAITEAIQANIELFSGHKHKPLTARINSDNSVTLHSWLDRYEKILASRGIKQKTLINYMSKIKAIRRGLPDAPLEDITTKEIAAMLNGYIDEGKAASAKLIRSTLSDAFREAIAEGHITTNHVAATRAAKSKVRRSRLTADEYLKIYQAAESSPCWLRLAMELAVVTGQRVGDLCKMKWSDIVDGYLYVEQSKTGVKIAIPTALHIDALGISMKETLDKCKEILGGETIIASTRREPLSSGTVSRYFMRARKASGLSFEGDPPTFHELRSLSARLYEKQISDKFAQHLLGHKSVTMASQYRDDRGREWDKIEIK

B1: attB ; attP (dsDNA ; dsDNA)
DNA 1: CTGCTTTTTTATACTAACTTG
DNA 2: CAAGTTAGTATAAAAAAGCAG
DNA 3: CAGCTTTTTTATACTAAGTTG
DNA 4: CAACTTAGTATAAAAAAGCTG
B2: attH ; attPH (dsDNA ; dsDNA)
DNA 1: CTGCTTTCTTATACCAAGTGG
DNA 2: CCACTTGGTATAAGAAAGCAG
DNA 3: CAGCTTTCTTATACCAAGTTG
DNA 4: CAACTTGGTATAAGAAAGCTG
B3: attH4X ; attP4X (dsDNA ; dsDNA)
DNA 1: ACGCTTTATTTCATTAAGTTG
DNA 2: CAACTTAATGAAATAAAGCGT
DNA 3: CAGCTTTATTTCATTAAGTTG
DNA 4: CAACTTAATGAAATAAAGCTG

biological target: T1, I43F C2 integrase; experiment: IVT; E319G removed from C3; conditions: tags: PURExpress IVT

Binding signal, ~3 fold reduced vs C3:
B1
B2
B3

— patent US10344301, “Mutants of the bacteriophage lambda integrase” (AGENCY FOR SCIENCE, TECHNOLOGY AND RESEARCH)
